Screen size: about 220,000 compounds; about 2,000 (0.91%) were called active. Roughly 2% stayed inconclusive and do not appear here. No stated cut-off is given here; in the data, inconclusive means inhibition above about 80% without an active follow-up result; inactive means below that; test concentration not stated here. The list is a sample of the results. Potency and affinity values are given separately.

A short description of this assay: M. tuberculosis H37Rv growth inhibitors, H37Rv strain (AID 1626).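 Further: bacteria incubated seven days before Alamar blue readout; 0% = bacteria only wells and 100% = bacteria with antibiotic wells.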 The conditions noted are these: stronger effect = higher value, concentration not given here.
One may read the inhibition as the change of the read-out against control, counted positive when it falls. Consider `Cc1noc(C)c1COC(=O)c1ccc(-c2nc3ccccc3s2)s1`, for which the inhibition was -10.8% (inactive).
With `COCCNC(=O)COC(=O)CSCc1nc2ccccc2s1`, the inhibition was -1.53% (inactive).
As to `CCN1CCN(C(=O)c2ccc(-c3nc4ccccc4s3)s2)CC1`, the inhibition was 0.41% (inactive).
On to `O=C(NC1CC1)c1ccc(-c2nc3ccccc3s2)s1`, for which the inhibition was 46.3% (inactive).
Turning to `O=S(=O)(NC1CCCCC1)c1ccc(Br)cc1`, the inhibition is 3.07% (inactive).
Take `Cc1occc(=O)c1OCc1c(F)cccc1Cl`: the inhibition was 1.78% (inactive).
For `CC(C)CNC(=O)COc1ccc(Sc2ccc(OCC(=O)NCC(C)C)cc2)cc1`, the inhibition was 4.46% (inactive).
For the compound `CCc1nnc(NC(=O)CCC(=O)NCc2ccc(OC)cc2)s1`, the inhibition is -3.41% (inactive).
Turning to `O=C(O)c1cccc(Cn2c(Cl)c(/C=N/NC(=O)c3cccc(O)c3)sc2=O)c1`, the inhibition was -13.5% (inactive).
Turning to `Cc1ccc(NC(=O)CCC(=O)c2cccs2)c(O)c1`, the inhibition was -1.47% (inactive).
Consider `Cc1ccc2nc(-c3ccc(NS(C)(=O)=O)cc3)cc(-c3ccccc3)c2c1`, for which the inhibition was 64.5% (inactive).
In the case of `CCOC(=O)c1cc(-c2ccccc2)nc2ccc(C)cc12`, the inhibition is 29.4% (inactive).
In the case of `CCS(=O)(=O)Nc1cccc(-c2ccc3nnc(C)n3n2)c1`, the inhibition is -7.2% (inactive).
With `Cc1ccc2nc(-c3ccncc3)cc(-c3ccccc3)c2c1`, the inhibition is 9.15% (inactive).
In the case of `COC(=O)[C@@H]1CCCN1C(=O)CCc1nnc(C2CCCCC2)o1`, the inhibition is 3.78% (inactive).
As to `COc1ccc(NC(=O)O/N=C2/CCCc3ccc(OC)cc32)cc1`, the inhibition is -0.42% (inactive).
In the case of `Cc1nc(CSc2ccc(Cl)cc2)cc(N2CCOCC2)n1`, the inhibition was -2.98% (inactive).
Regarding `O=S(=O)(Cc1cc(N2CCOCC2)nc(-c2ccccn2)n1)c1ccccc1`, the inhibition is 2.59% (inactive).
Turning to `O=C(Nc1ccc2c(c1)OCO2)c1ccc(S(=O)(=O)N2CCCC2)cc1`, the inhibition is -0.32% (inactive).
Take `CCOc1ccc(NC(=O)c2ccc(CNc3c(N4CCCC4)c(=O)c3=O)cc2)cc1`: the inhibition is 67.9% (inactive).
Consider `CC(=O)Oc1c(Cl)cc(Cl)cc1/C=C/c1ccc2ccccc2n1`, for which the inhibition is 21.1% (inactive).
For `CCOc1cc(/C=C/c2ccc3cccc([N+](=O)[O-])c3n2)cc(Cl)c1O`, the inhibition is 0.72% (inactive).
As to `Nc1nccc(/C=C/c2c(F)cccc2Cl)n1`, the inhibition is 0.04% (inactive).
In the case of `Fc1cccc(F)c1/C=C/c1ccc2ccccc2n1`, the inhibition was 7.53% (inactive).
Consider `Clc1ccccc1OCc1nn[nH]n1`, for which the inhibition is -3.82% (inactive).
For the compound `Cn1cc2cccc([N+](=O)[O-])c2n1`, the inhibition is -0.35% (inactive).
With `O=C(/C=C/c1ccco1)Nc1ccc2c(c1)OCO2`, the inhibition is 2.3% (inactive).
With `Nc1nc(N2CCN(c3ccc(Cl)cc3)CC2)n[nH]1` the figure was 6.82% (inactive); with `CSc1ccc(C(=O)C2CCCN(Cc3ccn[nH]3)C2)cc1` (stereo not drawn), 2.84% (inactive); with `CCCCc1ncc(CN2CCCC(C(=O)c3ccc(SC)cc3)C2)[nH]1` (stereo not drawn), 1.38% (inactive).
For the compound `CCOC(=O)c1cc(-c2ccco2)nc2c1c(C)nn2-c1cccc(Cl)c1`, the inhibition is -0.03% (inactive).
As to `O=C(NCC1CCCCC1)c1cc([N+](=O)[O-])ccc1N1CCOCC1`, the inhibition is 6.09% (inactive).
For the compound `CC(NC(=O)c1ccc(F)cc1)c1ccc2c(c1)CCCC2` (stereo not drawn), the inhibition is 1.58% (inactive).
With `CC(NC(=O)c1ccccc1Br)c1ccc2c(c1)CCCC2` (stereo not drawn), the inhibition is 6.54% (inactive).
For `CCC(Sc1ncnc2c1nnn2-c1ccc(F)cc1)C(=O)OC` (stereo not drawn), the inhibition is 66.9% (inactive).
As for `CCOC(=O)C(CC)Sc1ncnc2c1nnn2-c1ccc(F)cc1` (stereo not drawn), the inhibition was 10.4% (inactive).
In the case of `Cc1cc(C)cc(NC(=O)NCc2c(-c3ccccc3)noc2C)c1` it was 1.42% (inactive).
As to `CCOc1ccc(NC(=O)c2ccccc2O)cc1`, the inhibition is 6.33% (inactive).
Regarding `CCOc1ccc(NC(=O)C(CC)NC(=O)c2ccccc2CO)cc1` (stereo not drawn), the inhibition is 3.2% (inactive).
On to `CN(C)/C=N/c1cc(=O)n(Cc2ccccc2)c(=O)n1C`, for which the inhibition was -11.1% (inactive).
In the case of `O=c1oc2ccc3ccccc3c2cc1-c1nnc(-c2ccccc2)o1`, the inhibition was 77.2% (inactive).
As for `COc1ccc2oc(=O)c(-c3nc4ccccc4o3)cc2c1`, the inhibition is 2.35% (inactive).
Regarding `O=c1oc2ccccc2cc1-c1nc2ccccc2o1`, the inhibition is 8.96% (inactive).
Consider `COc1ccc(-c2nnc(-c3cc4c(ccc5ccccc54)oc3=O)o2)cc1`, for which the inhibition was -4.32% (inactive).
On to `C=CCn1c(-c2ccccc2)nc2nc3ccccc3nc21`, for which the inhibition was 5.61% (inactive).
For `CNC(=O)CSc1nnc(-c2ccncc2)n1Cc1ccccc1`, the inhibition is -4.15% (inactive).
`CCOC(=O)CSC1=N/C(=C\c2cc(OC)c(OC)c(OC)c2)C(=O)N1C`: the inhibition is 0.23% (inactive).
In the case of `CCC1Oc2ccc(C)cc2N(Cc2cccc(C)c2)C1=O` (stereo not drawn) it was 17.5% (inactive); in that of `CN(Cc1ncc[nH]1)C(=O)c1cc(COc2c(F)cccc2F)on1`, 0.91% (inactive); in that of `CC1CN(C(=O)/C=C/c2ccc([N+](=O)[O-])s2)CC(C)O1` (stereo not drawn), 6.46% (inactive).
Take `Cc1ccc(/C=C/C(=O)N2CC(C)CC(C)C2)o1` (stereo not drawn): the inhibition is 15.8% (inactive).
Consider `O=C(/C=C/c1ccccc1[N+](=O)[O-])N1CCCCC1`, for which the inhibition was 3.44% (inactive).
With `O=C(/C=C/c1cccs1)N1CCCCC1` the figure was 12.9% (inactive).
On to `CCc1nc2ccccc2n1Cc1ccc(F)cc1`, for which the inhibition was 3.76% (inactive).
Take `CCOC(=O)N1CCC(NC(=O)Cn2cc3c(n2)CCCC3)CC1`: the inhibition was -5.16% (inactive).
With `Cc1ccccc1C(C(=O)NC1CCCCC1)N(C(=O)CNC(=O)c1ccco1)c1cccnc1` (stereo not drawn) the figure was 2.42% (inactive).
Take `NC1=NCC(O)=C1c1nc2ccccc2[nH]1`: the inhibition was 4.96% (inactive).
Turning to `COc1ccc(C(=O)/C=C/c2cn(CC(O)CN3CCN(C)CC3)c3ccccc23)cc1OC` (stereo not drawn), the inhibition was -1.8% (inactive).
As to `CCCCN(C)CC(O)Cn1cc(/C=C/C(=O)c2cccs2)c2ccccc21` (stereo not drawn), the inhibition is 32.9% (inactive).
On to `COc1ccc(C(=O)/C=C/c2cn(CC(O)CN3CCOCC3)c3ccccc23)cc1` (stereo not drawn), for which the inhibition was 15.2% (inactive).
In the case of `O=C(/C=C/c1cn(CC(O)CN2CCOCC2)c2ccccc12)c1cccs1` (stereo not drawn), the inhibition is 4.21% (inactive).
Turning to `O=Cc1cn(CC(O)CN2CCCCC2)c2ccccc12` (stereo not drawn), the inhibition was -4.08% (inactive).
On to `Cc1ccc(C(=O)/C=C/c2cn(CC(O)CN3CCOCC3)c3ccccc23)cc1` (stereo not drawn), for which the inhibition is 78.3% (inactive).
In the case of `C=CCNC(=O)c1ccc(-c2ccc([N+](=O)[O-])cc2)o1` it was 2.72% (inactive).
Take `COc1cccc(/C=C2\SC(=S)N(NC(=O)c3ccncc3)C2=O)c1`: the inhibition was -9.97% (inactive).
As for `O=C(NCc1csc(-c2cccs2)n1)Nc1ccc(F)cc1F`, the inhibition was -1.75% (inactive).
In the case of `Cc1cc(C)n(CC(O)Cn2c3ccc(Cl)cc3c3cc(Cl)ccc32)c(=O)n1` (stereo not drawn) it was 3.67% (inactive); in that of `OCCNCC(O)Cn1c2ccccc2c2ccccc21` (stereo not drawn), 3.13% (inactive).
Turning to `CCOc1ccc(N=c2scc(-c3ccc(OC)cc3)n2CCO)cc1`, the inhibition was 27.6% (inactive).
Regarding `OCCn1c(-c2ccccc2)csc1=Nc1ccccc1`, the inhibition is 3.23% (inactive).
In the case of `Cc1cc(C)cc(C(=O)NCCCc2ccccc2)c1` it was -1.21% (inactive); in that of `CCN(CC)C(=O)C1CCCN(Cc2sccc2C)C1` (stereo not drawn), -5.07% (inactive).
As to `Cc1nc(N)nc(COc2ccccc2)n1`, the inhibition is -5.7% (inactive).
Turning to `CCc1nc(N2CCCCC2)c2oc3ccccc3c2n1`, the inhibition was 22.4% (inactive).
In the case of `CCc1nc(N2CCC(C)CC2)c2oc3ccccc3c2n1`, the inhibition was 21.7% (inactive).
Turning to `O=C(NCCCn1ccnc1)C(=O)NCC(c1cccnc1)N1CCN(c2ccccc2)CC1` (stereo not drawn), the inhibition was 0.94% (inactive).
In the case of `COC(=O)/C(=N/Nc1ccccc1)N1CCCc2ccccc21` it was 38.7% (inactive); in that of `ClC(=C\c1ccccc1)/C=N/N1CCN(c2ccccn2)CC1`, -1.5% (inactive).
Take `O=C(CSc1ccccn1)Nc1ccc2c(c1)OCCO2`: the inhibition is -16.3% (inactive).
In the case of `CC(=O)Nc1ccc(NC(=O)CSc2ccc([N+](=O)[O-])cn2)cc1` it was -4.39% (inactive); in that of `CCSc1nnc(NC(=O)c2cccnc2Cl)s1`, -8.72% (inactive).
As for `CCSc1nnc(NC(=O)c2cnccn2)s1`, the inhibition is 2.03% (inactive).
Take `O=C(Nc1nnc(SCc2c(Cl)cccc2Cl)s1)c1ccc2ncsc2c1`: the inhibition was 29.9% (inactive).
As to `CSc1ncccc1C(=O)Nc1nnc(C2CC2)s1`, the inhibition is 0.73% (inactive).
Turning to `CC(=O)Nc1nnc(SCc2ccc(F)cc2)s1`, the inhibition is 1.23% (inactive).
Consider `O=C(Nc1nnc(SCc2ccc(F)cc2)s1)c1cccnc1Cl`, for which the inhibition is 7.86% (inactive).
Turning to `O=C(Nc1nnc(C2CC2)s1)c1ccncc1`, the inhibition was -4.03% (inactive).
Regarding `Cc1cnc(C(=O)Nc2nnc(C)s2)cn1`, the inhibition was -5.75% (inactive).
`COc1ccc(N2CCN(C(=O)C(C)(C)Oc3ccc(Cl)cc3)CC2)cc1`: the inhibition was 10.8% (inactive).
`CCCCn1c(/C=C/c2ccco2)nc2ccccc21`: the inhibition is -4.08% (inactive).
Consider `CN(CCC(=O)Nc1ccc2c(c1)OCO2)Cc1ccccc1`, for which the inhibition was -7.11% (inactive).
In the case of `Cc1cccc(S(=O)(=O)NNC(=O)Cc2cccn2C)c1` it was 3.18% (inactive); in that of `COc1ccccc1NC(=O)COc1ccc(Br)cc1CNCCCN1CCOCC1`, -1.49% (inactive); in that of `Oc1ccccc1/C=N/[n+]1ccccc1`, -3.35% (inactive).
In the case of `CCc1cc(=O)oc2cc(OCC(=O)O)c(Cl)cc12`, the inhibition was -5.56% (inactive).
Turning to `O=C(Nc1nnc(SCc2ccc(F)cc2)s1)c1ccco1`, the inhibition was -8.91% (inactive).
On to `CCC(=O)Nc1nnc(SCc2ccc(F)cc2)s1`, for which the inhibition is 7.4% (inactive).
With `CCCCNC(=O)Nc1ccccc1C(=O)Nc1ccc(OC)cc1` the figure was -1.66% (inactive).
On to `CCc1cccc(NC(=O)C(NC(=O)C2CCCCC2)C(C)C)c1` (stereo not drawn), for which the inhibition was -6.21% (inactive).
Consider `COc1ccc(C)cc1S(=O)(=O)N1c2ccccc2CC1C` (stereo not drawn), for which the inhibition is 2.45% (inactive).
With `CCOC(=O)c1cnc(-n2nc(C)cc2C)nc1NNc1nc(C)cc(C)n1`, the inhibition is 71.3% (inactive).
For the compound `CCOC(=O)c1cnc(-n2nc(C)cc2C)nc1N1CCOCC1`, the inhibition is -9.47% (inactive).
On to `CCOC(=O)c1cnc(-n2nc(C)cc2C)nc1Oc1ccc(C#N)cc1`, for which the inhibition is -2.96% (inactive).
For the compound `CCOC(=O)c1cnc(-n2nc(C)cc2C)nc1N(C)C`, the inhibition is 4.9% (inactive).
As to `CCOC(=O)c1cnc(-n2nc(C)cc2C)nc1Oc1ccc(C(=O)OC)cc1`, the inhibition is 8.41% (inactive).
For `CCOC(=O)c1cnc(-n2nc(C)cc2C)nc1Nc1ccc(O)cc1`, the inhibition is 0.145% (inactive).
In the case of `CCOC(=O)c1cnc(-n2nc(C)cc2C)nc1Nc1cccc(C(=O)O)c1` it was 7.26% (inactive).
In the case of `CCOC(=O)c1cnc(-n2nc(C)cc2C)nc1NC` it was 19.4% (inactive).

Values taken from PubChem BioAssay AID1626 (SRMLSC, 2009).
